Bioassay records (PubChem)
Rv3671c inh – inhibits the M. tuberculosis serine protease Rv3671c; P9WHR9; inhibition, % at 5.96 µM; 320,000 compounds, 0.048% hits; in the data active means inhibition above about 38%;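 further: extracellular domain of Rv3671c used as enzyme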
GDH-TPI counter-1 – counter-screen for M. tuberculosis FBA inhibitors: GDH-TPI coupled enzymes; GDH-TPI coupled enzyme counterscreen, NADH absorbance; inhibition, % at 4.8 µM; 360,000 compounds, 1.2% hits; in the data active means inhibition above about 30%
FadD28 FP inh – blocks FadD28 binding to the bisubstrate probe. fluorescence polarization. inhibition, % at 12.5 µM. 360,000 compounds, 0.22% hits; in the data active means inhibition above about 8.5%, passing the limit was not always enough
Mtb UGM inh – blocks M. tuberculosis UGM enzyme | P9WIQ1 | purified UGM, fluorescence polarization probe displacement | inhibition, % at 10 µM | 320,000 compounds, 0.06% hits | AID 504406; in the data active means inhibition above about 10%, passing the limit was not always enough
Mtb FBA inh – Mtb fructose-bisphosphate aldolase inhibition. P9WQA3. purified M. tuberculosis FBA, fluorescence read-out. inhibition, % at 1 µM. 360,000 compounds, 2.3% hits
Target sequence (P9WQA3 whole entry, looked up): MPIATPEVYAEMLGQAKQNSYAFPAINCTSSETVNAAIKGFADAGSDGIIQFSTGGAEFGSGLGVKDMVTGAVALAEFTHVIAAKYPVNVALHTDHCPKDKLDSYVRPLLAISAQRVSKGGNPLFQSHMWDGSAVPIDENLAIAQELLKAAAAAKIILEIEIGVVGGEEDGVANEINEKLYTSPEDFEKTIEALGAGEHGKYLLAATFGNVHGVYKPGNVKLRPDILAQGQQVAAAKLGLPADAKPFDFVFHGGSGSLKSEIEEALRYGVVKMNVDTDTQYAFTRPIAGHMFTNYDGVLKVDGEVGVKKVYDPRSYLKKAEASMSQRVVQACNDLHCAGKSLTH
Mtb hypoxia rep – reduces hypoxia-regulated biosensor signal in M. tuberculosis | M. tuberculosis hypoxia-regulated fluorescent reporter, fluorescence | fluorescence inhibition, % (no concentration beside the values) | 300,000 compounds, 0.1% hits; in the data active means fluorescence inhibition mostly above about 23%, no sharp cut-off; inactive means mostly below about 17%
Mtb FBA inh conf – Mtb FBA inhibition, confirmed | 5,600 compounds, 78% hits | inhibition, % at 1 µM | AID 651616 | shares compounds with Mtb FBA inh | purified M. tuberculosis FBA, fluorescence read-out
GDH-TPI counter-2 – GDH-TPI inhibition counter-screen for FBA inhibitors; shares compounds with Mtb FBA inh; GDH-TPI coupled enzyme counterscreen, fluorescence; inhibition, % at 1 µM; 5,600 compounds, 81% hits; in the data active means inhibition above about 10%
GDH-TPI dose – inhibits GDH-TPI coupling enzymes in dose response; shares compounds with Mtb FBA inh; GDH-TPI coupled enzyme assay, fluorescence, artifact counterscreen; IC50, µM; 170 compounds, 79% hits; call rule not given here
Large screens that a line does not name were inactive (follow-up assays come after a bar, where shown). This is a sample that favours compounds with a hit; in the whole collection about 3.5% have one here. Unless noted, no stated cut-off is given here; in the data, active means inhibition above about 27%; inactive means the rest.

O=c1c(-c2ccccc2)coc2c(CN3CCCC3)c(O)ccc12	Mtb FBA inh 82 | Mtb FBA inh conf 145 | GDH-TPI counter-2 123
CSc1nc(-c2ccccc2)c(-c2ccccc2)[nH]1	Mtb FBA inh 50 | Mtb FBA inh conf inactive | GDH-TPI counter-2 inactive
O=c1[nH]c2ccccc2nc1/C=C/c1ccccc1	none
CN(C(=O)C1CCCO1)c1nnc(-c2ccccn2)s1 (centres undefined)	Mtb FBA inh 68 (no result: Mtb hypoxia rep) | Mtb FBA inh conf 160 | GDH-TPI counter-2 146
COc1ccc(OCC(=O)NN=Cc2ccc(OC)c(OC)c2C(=O)O)cc1	none (no result: Rv3671c inh, GDH-TPI counter-1, FadD28 FP inh, Mtb UGM inh, Mtb FBA inh)
NC(=O)C1(N2CCCCC2)CCN(C(=O)c2cccn3c(=O)c4cc(Cl)ccc4nc23)CC1	Mtb FBA inh 40 | Mtb FBA inh conf inactive | GDH-TPI counter-2 inactive
Cc1ccc(-c2nn(-c3ccccc3)cc2C(=O)O)o1	none (no result: GDH-TPI counter-1, FadD28 FP inh, Mtb FBA inh)
N#Cc1c(N)nc2c(c1-c1ccncc1)CCCCC2	none
CC(=N/N=C1\NC(=O)C(C)S1)c1ccco1 (centres undefined)	none (no result: Rv3671c inh, GDH-TPI counter-1, FadD28 FP inh, Mtb UGM inh, Mtb FBA inh)
CCCCc1cc(=O)oc2cc(C)cc(OCC(=O)NCc3ccccn3)c12	Mtb FBA inh 63.7 | Mtb FBA inh conf 46.5 | GDH-TPI counter-2 38.8
CCCC(=O)Nc1c(-c2ccc(OC)cc2)c(=O)c2ccccc2n1C	Mtb FBA inh 28 | Mtb FBA inh conf inactive | GDH-TPI counter-2 inactive
Cn1ncc(Br)c1C(=O)NN=Cc1cccc(OC2CSC2)c1	none (no result: Rv3671c inh, GDH-TPI counter-1, FadD28 FP inh, Mtb UGM inh, Mtb FBA inh)
CCCCNC(=O)c1cc2c(=O)n3cccc(C)c3nc2s1	Mtb FBA inh 73.6 | Mtb FBA inh conf active | GDH-TPI counter-2 active
CC(C)C(=O)Nc1cccc(-c2nc3ccccc3o2)c1	none
Fc1ccc(/C=C\c2nccc3c2[nH]c2ccccc23)cc1	Mtb FBA inh 74 | Mtb FBA inh conf inactive | GDH-TPI counter-2 20
Cc1ccc(C(=O)OCC(=O)NCCc2ccc(S(N)(=O)=O)cc2)o1	none
Cc1cc(C)c2sc(C)[n+](CCCS(=O)(=O)[O-])c2c1	none
O=c1c(-c2ccc(Cl)cc2)coc2c(CN3CCOCC3)c(O)ccc12	Mtb FBA inh 30 (no result: Mtb hypoxia rep) | Mtb FBA inh conf 30 | GDH-TPI counter-2 19
COc1ccc(-c2nc3ccccc3s2)cc1NC(C)=O	GDH-TPI counter-1 39.0, Mtb FBA inh 72.7 | Mtb FBA inh conf 138.3 | GDH-TPI counter-2 117.7
O=[N+]([O-])c1ccc(-c2ccc(C=Nc3cccc4ccccc34)o2)cc1	GDH-TPI counter-1 33.3, Mtb FBA inh 70.9 | Mtb FBA inh conf inactive | GDH-TPI counter-2 inactive | GDH-TPI dose inactive
N#C/C(=C\c1ccc(OCc2ccc(Br)cc2)cc1)C(=O)Nc1cccc(C(=O)O)c1	none
CC1(C)Cc2c(C#N)c(NCCO)nc(-c3ccco3)c2CO1	Mtb FBA inh 59.3 | Mtb FBA inh conf 31.9 | GDH-TPI counter-2 20.0
Cc1ccc2c(C)cc[n+](CCCS(=O)(=O)[O-])c2c1	Mtb FBA inh 43.5 | Mtb FBA inh conf inactive | GDH-TPI counter-2 inactive | GDH-TPI dose inactive
CC(C)n1cnc2c(Nc3cccc(F)c3)nc(NCCO)nc21	Mtb FBA inh 32 | Mtb FBA inh conf 109 | GDH-TPI counter-2 91
CC(C)(C)OC(=O)CC1CC=CCC(CC(=O)NC(CO)Cc2ccccc2)C(=O)NC(Cc2ccccc2)COC1=O (centres undefined)	none (no result: Rv3671c inh, GDH-TPI counter-1, FadD28 FP inh, Mtb UGM inh, Mtb FBA inh)
COc1ccc2nc3oc(C(=O)N4CC(C)CC(C)C4)cc3cc2c1 (centres undefined)	Mtb FBA inh 55.6 | Mtb FBA inh conf inactive | GDH-TPI counter-2 inactive
Cc1c(OCC(=O)N2C[C@H]3C[C@@H](C2)c2cccc(=O)n2C3)ccc2c3c(c(=O)oc12)CCC3	none (no result: Mtb hypoxia rep)
CCC=CC(=O)N1CC2(CC(c3cccc(NC(=O)COc4ccc(Cl)cc4)c3)=NO2)CC1C(N)=O (centres undefined)	none (no result: Rv3671c inh, GDH-TPI counter-1, FadD28 FP inh, Mtb UGM inh, Mtb FBA inh)
CC(=NNc1ccc(C(=O)O)cc1)c1ccc(S(=O)(=O)NCc2ccco2)cc1	none (no result: Rv3671c inh, GDH-TPI counter-1, FadD28 FP inh, Mtb UGM inh, Mtb FBA inh)
